MCF10A rerep = A quantitative high throughput screen for small molecules that induce DNA re-replication in MCF 10a normal breast cells. Potency, µM (doses to about 46.1 µM), actives largely listed as activators. AID 624296, 2012. 350,000 compounds, 2.9% hits. MCF 10A DNA re-replication, Hoechst nuclear intensity, 48 h; note: nearly all actives have a fitted effect of over 50% in size
KB-3-1 cytotox = qHTS assay for MDR1-selective chemotherapeutics: Primary screen using the parental adenocarcinoma cell KB-3-1; KB-3-1 viability, CellTiter-Glo ATP luminescence, 72 h; Potency, µM (top dose mostly 46.1 µM), usual class: cytotoxic; 400,000 compounds, 1.4% hits; AID 1347075, 2019; note: nearly all actives have a fitted effect of over 60% in size
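Screening of KB-3-1 cells (DMEM, 10% FBS, phenol-red free) ran from lowest to highest compound concentration; after 72 h at 37 °C viability was read luminescently and curves fitted.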
KB-V1 cytotox = qHTS assay for MDR1-selective chemotherapeutics: Primary screen using the drug-selected MDR subline cells KB-V1; Potency, µM (series often up to 46.1 µM), actives largely listed as cytotoxic; 400,000 compounds, 3.4% hits; KB-V1 MDR cells viability, CellTiter-Glo, 72 h; AID 1347076, 2019; note: nearly all actives have a fitted effect of over 60% in size
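qHTS viability screen in drug-selected KB-V1 MDR cells: 72 h compound treatment at 37 degrees C, ATP luminescence end point.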
SW480 rereplic = A quantitative high throughput screen for small molecules that induce DNA re-replication in SW480 colon adenocarcinoma cells | 340,000 compounds, 1.8% hits | SW480 DNA re-replication, Hoechst DNA content imaging, 48 h | Potency, µM (series often up to 46.1 µM), usual class: activators; note: nearly all actives have a fitted effect of over 55% in size
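Treated cells incubate 48 hr (37 C, 5% CO2), are stained 40 min with Hoechst, and nuclear fluorescence is enumerated; a rise in nuclei with high DNA signal marks re-replication.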
IL1B secr inh = qHTS for Inhibitors of Inflammasome Signaling: IL-1-beta AlphaLISA Primary Screen; THP-1 LPS/ATP IL-1B secretion, AlphaLISA, 16 h; stronger effect = lower value; activity change, % at 57.5 µM; 360,000 compounds, 4.7% hits; AID 743279, 2014; in the data active = activity change below about -50%; inconclusive = mostly about -30% to -49%
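Secreted IL-1B measured by AlphaLISA bead assay after 16 h compound exposure of THP-1 cells; compounds (final up to 57.5 uM) added 1 h before LPS (250 ng/mL) and ATP (1.25 mM) stimulation; lower signal means less secretion.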
Of the large screens only hits and unclear results are named; the others gave an inactive call. Hits are enriched below; roughly 9.9% of the tested compounds scored in any of these assays. Unless noted, calls come from the whole dose curve; as a rule, active = well fitted curve in the direction sought with a large enough effect; inconclusive = small, poorly fitted or top-dose-only effect, or another doubt; inactive = no such curve, though single readings can be large; an effect the other way counts as inactive or inconclusive.

COc1ccc(C=NNc2ccc([N+](=O)[O-])cn2)cc1	none
COc1cc(/C=C/C(=O)OCC(=O)N2c3ccccc3NC(=O)C2(C)C)cc(OC)c1OC	KB-3-1 cytotox inconclusive, KB-V1 cytotox inconclusive, IL1B secr inh -65
O=C(CCn1c(=O)sc2ccccc21)Nc1nccs1	none
C[C@H](CO)N1C[C@H](C)[C@@H](CN(C)Cc2ccncc2)OCc2cnnn2CCCC1=O	none (no result: MCF10A rerep, SW480 rereplic)
Cc1ccc(CNC(=O)CNC(=O)c2ccc(Br)o2)cc1	none
COc1ccc(NC(=O)CC2CCCC2)cc1S(=O)(=O)N1CCCCC1	none
Cc1ccc(NC(=O)c2ccc(-n3c(C)nnc3C)cc2)cc1F	none (no result: MCF10A rerep, SW480 rereplic, IL1B secr inh)
CCCCCc1c(C)nc(Nc2ccc(F)cc2)[nH]c1=O	KB-V1 cytotox inconclusive, SW480 rereplic inconclusive
COc1ccc(-c2ccc(OC)c(OC)c2OC)c(OC)c1OC	KB-V1 cytotox 23.1µM
CC(NC(=O)Cc1ccc(S(=O)(=O)N2CCOCC2)s1)c1ccc(Cl)c(Cl)c1 (centres undefined)	MCF10A rerep inconclusive, KB-V1 cytotox inconclusive
CCNC(=S)Nc1ccc(Cl)c(C(F)(F)F)c1	MCF10A rerep inconclusive, KB-3-1 cytotox inconclusive, KB-V1 cytotox 23.1µM, SW480 rereplic inconclusive
COc1ccccc1CNc1nc(NCCOc2ccccc2Cl)c2sccc2n1	KB-3-1 cytotox inconclusive, KB-V1 cytotox inconclusive, IL1B secr inh -85.6 (no result: MCF10A rerep, SW480 rereplic)
CCc1ccc(C(=O)c2cn(CC(=O)Nc3cc(F)ccc3F)c3nc(C)ccc3c2=O)cc1	none (no result: MCF10A rerep, SW480 rereplic, IL1B secr inh)
CC(C)(C)c1cc(CN(CCO)CCO)c(O)c(C(C)(C)C)c1	MCF10A rerep inconclusive
CCN1CCN(C(CC(C)C)c2nnnn2CS(=O)(=O)c2ccc(C)cc2)CC1 (centres undefined)	IL1B secr inh -73
COc1ccc(CCNC(=O)CNC(=O)Cn2ccc3ccccc3c2=O)cc1OC	none
COc1cc(CNC2CCCCCCC2)cc(Cl)c1OC	KB-3-1 cytotox inconclusive, KB-V1 cytotox inconclusive, SW480 rereplic inconclusive, IL1B secr inh -80
Cc1onc(-c2ccccc2Cl)c1C(=O)OCC(=O)N1CCN(c2ccccc2)CC1	MCF10A rerep inconclusive, KB-V1 cytotox 8.2µM
COc1ccc(CCCC(=O)NCc2ccccc2)cc1C	MCF10A rerep 8.2µM, KB-3-1 cytotox inconclusive, KB-V1 cytotox 6.5µM, SW480 rereplic inconclusive
Cc1nnsc1S(=O)c1ccc(Cl)c(Cl)c1 (centres undefined)	MCF10A rerep inconclusive, KB-3-1 cytotox inconclusive, KB-V1 cytotox inconclusive, SW480 rereplic inconclusive, IL1B secr inh -62.0
O=C(c1cccc(COCC(F)(F)C(F)F)c1)N1CCN(c2ccccc2)CC1	KB-V1 cytotox 15µM
COc1ccc(N/C=C2\CCc3ccccc3C2=O)cc1	MCF10A rerep inconclusive, KB-3-1 cytotox inconclusive, SW480 rereplic inconclusive
BrC(=C\c1ccccc1)/C=N/Nc1ccc2nncn2n1	MCF10A rerep inconclusive, KB-V1 cytotox inconclusive, SW480 rereplic inconclusive, IL1B secr inh -86
O=C(Nc1c2c(nn1-c1ccc(F)cc1)CS(=O)(=O)C2)C12CC3CC(CC(C3)C1)C2	KB-V1 cytotox 23µM
Cc1cc(NC(=O)CSCC(=O)N2CCN(c3cccc(C)c3C)CC2)no1	none
Cc1ccc(C(=O)N2CCCCC2)cc1S(=O)(=O)N1CCOCC1	none
COc1cc2c(cc1OC)C(COc1ccccc1OC)N(C(=O)c1ccc(S(=O)(=O)N3CCCC3)cc1)CC2 (centres undefined)	none (no result: MCF10A rerep, SW480 rereplic, IL1B secr inh)
O=C1CC(C(=O)N2CCc3ccccc32)CN1c1ccc(F)cc1 (centres undefined)	none
CCCN(C(=O)COc1ccc(C(C)=O)cc1OC)C1CCS(=O)(=O)C1 (centres undefined)	none
COc1ccc(OC)c(CNC(=O)c2cc3cc4ccc(OC)cc4nc3o2)c1	none (no result: MCF10A rerep, SW480 rereplic, IL1B secr inh)
COc1ccc(NC(C)=O)cc1NC(=O)C1(c2cccs2)CCOCC1	none (no result: MCF10A rerep, SW480 rereplic, IL1B secr inh)
COc1cc2nc(CC(C)C)n(NC(=O)c3ccccc3Br)c(=O)c2cc1OC	MCF10A rerep 6.51µM
CN(C)c1ccc(C(=O)OCC(=O)Nc2cccc(S(=O)(=O)N3CCCC3)c2)cc1	KB-V1 cytotox 16µM
Oc1cc(CNC2CCCCC2)c(O)cc1CNC1CCCCC1	SW480 rereplic inconclusive
Oc1ccc(/C=N/Nc2cccc3cccnc23)c(O)c1	IL1B secr inh -77
CC(C)(C)OC(=O)N1CCc2onc(-c3ccc(Cl)cc3)c2C1=O	none (no result: MCF10A rerep, SW480 rereplic)
COc1ccc(C(=O)Nc2ccc(N3CCOCC3)cc2)cc1OC	KB-3-1 cytotox inconclusive, KB-V1 cytotox 16µM
CC(C)c1ccc(/C=C/C2=NNC(=O)CC2)cc1	MCF10A rerep inconclusive, KB-3-1 cytotox 0.73µM, KB-V1 cytotox 0.18µM, SW480 rereplic inconclusive
COCC(C)Nc1ncnc2c1cnn2-c1cccc(Cl)c1 (centres undefined)	none (no result: MCF10A rerep, SW480 rereplic, IL1B secr inh)
Cc1cc(NC(=O)C2CC(=O)N(c3cccc(Cl)c3)C2)no1 (centres undefined)	none
CCOC(=O)c1c(C)n(-c2ccccc2)c2ccc(OC(=O)c3cc(OC)cc(OC)c3)cc12	none (no result: MCF10A rerep, SW480 rereplic, IL1B secr inh)
Cc1cc(C(=O)CN2C(=O)NC(c3ccccc3)(c3ccccc3)C2=O)c(C)n1Cc1ccccc1	none
CCOc1ccc(CCNC(=O)CCC(=O)N2CCOc3ccccc32)cc1OCC	none
CCNC(=O)COc1ccc(Br)cc1Cl	KB-V1 cytotox inconclusive
COc1cc(C2Nc3cccc4cccc(c34)N2)ccc1O	KB-V1 cytotox inconclusive, IL1B secr inh -82.8
CNC(=O)C1CCC(Cn2c(=O)c3sccc3n(CC(=O)NCc3cccc(OC)c3)c2=O)CC1 (centres undefined)	none (no result: MCF10A rerep, SW480 rereplic, IL1B secr inh)
Cc1ccc(Nc2nc(-c3ccc(O)c(O)c3)cs2)nc1	MCF10A rerep inconclusive, KB-3-1 cytotox inconclusive, SW480 rereplic inconclusive, IL1B secr inh -77.2
CCCc1nnc(NC(=O)CN2C(=O)c3ccccc3C2=O)s1	none
O=C(/C=C/c1c[nH]c2ccccc12)c1cccc2ccccc12	MCF10A rerep 20.6µM, KB-3-1 cytotox inconclusive, KB-V1 cytotox inconclusive, SW480 rereplic 16.4µM, IL1B secr inh -108.0
CCc1cc(/C(Cc2ccccn2)=N\Nc2ccccc2)c(O)cc1O	MCF10A rerep inconclusive, KB-V1 cytotox inconclusive, IL1B secr inh -76
Clc1ccc(Cc2nn3c(Cn4nnc5ccccc54)nnc3s2)cc1	KB-V1 cytotox 4.11µM

Bioassay records from PubChem BioAssay.
